According to PubChem BioAssay (NCATS):
Values without a mark were called inactive. Calls come from the whole dose curve; as a rule, active = well fitted activation curve with a large enough effect; inconclusive = small, poorly fitted or top-dose-only effect; inactive = flat fitted curve, though single readings scatter. Results filed as inconclusive are left out.

assay: Cellular Toxicity (caspase-3) Hek293 (AID 664); conditions: HEK293 caspase-3 activation, DMSO = 0%, 100 µM tamoxifen = 100%; at 92.2 µM (top of the series);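 note: cells exposed to compound for 16 h at 37 °C before readout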
How it was run: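 Activation of caspase-3/7 is measured as increased luminescence from cleaved peptide-aminoluciferin substrate in HEK293 cells treated 16 hours at 37 °C. AC50 values come from Hill-equation fits of concentration-response data.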

SMILES | caspase-3 activation
ClCc1ccccc1 | 1.06%
CCC/C=N/O | -0.0645%
COc1c(C(C)(C)C)cc([N+](=O)[O-])c(C)c1[N+](=O)[O-] | 1.65%
O=S(=O)(Cl)c1ccccc1 | -0.803%
C=CCOCC1CO1 (stereo not drawn) | 2.83%
Clc1ccccc1 | 0.224%
ClC(Cl)(Cl)C(Cl)(Cl)Cl | -1.3%
CCOC(=O)C1OC1(C)c1ccccc1 (stereo not drawn) | 1.59%
C/C=C/CC#N | 1.26%
ClC(Cl)C(Cl)Cl | -0.455%
Oc1c(Cl)cccc1Cl | 1.84%
Brc1cccc(-c2ccccc2)c1 | -1.08%
OCCCCO | -2.02%
Nn1cnnc1 | 0.966%
BrCCc1ccccc1 | 0.126%
Clc1cc(Cl)c(Cl)c(Cl)c1 | -0.644%
Cc1ccc(N)c(C)c1 | 1.54%
C1CC2OC2CC1C1CO1 (stereo not drawn) | -2.81%
CN(C)C(=O)Cl | -0.876%
Cc1ccc(N=C=O)cc1N=C=O | 2%
O=C(Cl)OCc1ccccc1 | 0.783%
C=CC(=O)OC | 2%
CCN(CC)N=O | 1.39%
OCC(Cl)CCl (stereo not drawn) | 1.15%
CC(C)CON=O | 0.719%
CC[N+](=O)[O-] | 3.71%
CC(C)(Cl)[N+](=O)[O-] | -0.194%
C[N+](=O)[O-] | -0.684%
ClCC(Br)CBr (stereo not drawn) | 0.439%

assay: Cellular Toxicity (caspase-3) N2a (AID 665); conditions: N2a cells, luminescence, normalized: DMSO 0%, 10 µM staurosporine 100%; series mostly up to 92.2 µM; caspase-3 activation: at the top concentration;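 note: compound exposure lasted 16 h at 37 °C before readout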
How it was run: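 Plated mouse neuroblastoma N2a cells received titrated compounds for 16 h in complete medium. Caspase activity was then detected with a peptide-aminoluciferin luminescent reagent.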

SMILES | caspase-3 activation
CC(C#N)CCC#N (stereo not drawn) | 1.09%
Nc1cc(Cl)ccc1Cl | 3.17%
Nc1cccc(Cl)c1 | 0.464%
ClCc1ccccc1 | -0.638%
CCC/C=N/O | -2.73%
COc1c(C(C)(C)C)cc([N+](=O)[O-])c(C)c1[N+](=O)[O-] | 1.9%
O=S(=O)(Cl)c1ccccc1 | -1.77%
C=CCOCC1CO1 (stereo not drawn) | -0.821%
c1ccoc1 | -0.0485%
Clc1ccccc1 | -0.936%
ClC(Cl)(Cl)C(Cl)(Cl)Cl | -0.376%
CCOC(=O)C1OC1(C)c1ccccc1 (stereo not drawn) | 5.3%
C/C=C/CC#N | 1.47%
ClC(Cl)C(Cl)Cl | 0.206%
C=CCCl | -1.02%
Oc1c(Cl)cccc1Cl | -0.569%
Brc1cccc(-c2ccccc2)c1 | 0.107%
C=CCO | -1.09%
OCCCCO | -3.18%
Nn1cnnc1 | 1.4%

SMILES | caspase-3 activation
BrCCc1ccccc1 | 0.387%
Cc1ccccc1[N+](=O)[O-] | -2.05%
CCCCOC(=O)c1ccccc1N | -1.68%
Clc1cc(Cl)c(Cl)c(Cl)c1 | -0.882%
Cc1ccc(N)c(C)c1 | -3.68%
C1CC2OC2CC1C1CO1 (stereo not drawn) | -2.3%
CN(C)C(=O)Cl | -1.56%
CC(=O)NNc1ccccc1 | -2.18%
Cc1ccc(N=C=O)cc1N=C=O | -2.02%
O=C(Cl)OCc1ccccc1 | 1.59%
C=CC(=O)OC | 0.265%
CCN(CC)N=O | -0.621%
OCC(Cl)CCl (stereo not drawn) | -2.21%
CC(C)CON=O | -1.46%
CC[N+](=O)[O-] | -2.56%
CC(C)(Cl)[N+](=O)[O-] | 1.53%
C[N+](=O)[O-] | 0.765%
CC(C)OC(=O)Cc1ccccc1 | -3.44%
ClCC(Br)CBr (stereo not drawn) | 1.29%
